Source: PubChem
An excerpt weighted towards active compounds, which were near 3.5% of everything screened.
FBA Mtb inh: Mtb FBA enzyme inhibitors, primary screen, biochemical, fluorescence, strain H37Rv; Fructose-bisphosphate aldolase (Mycobacterium tuberculosis (strain ATCC 25618 / H37Rv)), …; purified M. tuberculosis FBA, fluorescence read-out; inhibition, % at 1 µM; hit rate 2.3% among 360,000;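 also: 0% = vehicle and 100% = reference inhibitor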
Target sequence (P9WQA3 whole entry, looked up): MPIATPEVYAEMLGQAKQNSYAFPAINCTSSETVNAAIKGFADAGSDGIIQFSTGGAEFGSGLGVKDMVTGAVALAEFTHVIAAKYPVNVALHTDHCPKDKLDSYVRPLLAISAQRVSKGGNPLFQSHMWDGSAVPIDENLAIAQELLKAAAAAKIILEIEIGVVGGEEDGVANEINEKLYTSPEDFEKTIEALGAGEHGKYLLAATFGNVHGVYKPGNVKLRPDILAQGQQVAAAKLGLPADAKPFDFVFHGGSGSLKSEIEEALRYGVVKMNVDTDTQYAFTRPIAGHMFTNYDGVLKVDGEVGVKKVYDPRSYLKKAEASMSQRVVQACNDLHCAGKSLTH
Mtb UGM inh: M. tuberculosis UGM enzyme inhibitors, primary screen, biochemical, fluorescence polarization, single point | purified UGM, fluorescence polarization probe displacement | inhibition, % at 10 µM | hit rate 0.06% among 320,000 | AID 504406, 2011; in the data active = inhibition above about 10%, passing the limit was not always enough
Rv3671c inh: Rv3671c serine protease inhibitors, primary screen, biochemical, fluorescence polarization, M. tuberculosis H37Rv; P9WHR9; inhibition, % at 5.96 µM; hit rate 0.048% among 320,000; AID 2606, 2010; in the data active = inhibition above about 38%;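 also: extracellular domain of Rv3671c used as enzyme; 0% = enzyme with DMSO and 100% = no enzyme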
GDH-TPI counter-1: GDH-TPI coupling enzyme inhibitors, primary screen, artefact control for M. tuberculosis FBA inhibitor project, biochemical, absorbance, full deck | AID 588335, 2011 | inhibition, % at 4.8 µM | GDH-TPI coupled enzyme counterscreen, NADH absorbance | hit rate 1.2% among 360,000; in the data active = inhibition above about 30%;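 also: 0% = DMSO wells and 100% = wells lacking the enzyme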
Mtb betalactam: beta-lactam sensitization of Mtb H37Rv, H37Rv; M. tuberculosis H37Rv growth with meropenem, percent inhibition; inhibition, % at 25 µM; hit rate 0.27% among 330,000; call rule not given here;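 also: growth measured after seven days incubation then overnight dye step; 0% = bacteria only wells and 100% = bacteria with antibiotic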
Mtb FBA confirm: M. tuberculosis aldolase blockers, biochemical, fluorescence, strain H37Rv, confirmation; inhibition, % at 1 µM; AID 651616, 2012; shares compounds with FBA Mtb inh; hit rate 78% among 5,600; purified M. tuberculosis FBA, fluorescence read-out;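 also: 0% = vehicle wells and 100% = reference inhibitor wells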
GDH-TPI counter-2: GDH-TPI coupling enzyme inhibitors, artefact control for M. tuberculosis FBA inhibitor project, biochemical, fluorescence, high throughput. shares compounds with FBA Mtb inh. GDH-TPI coupled enzyme counterscreen. inhibition, % at 1 µM. hit rate 81% among 5,600. AID 652141, 2013; in the data active = inhibition above about 10%
GDH-TPI dose: GDH-TPI coupling enzyme inhibitors, dose response, artefact control for M. tuberculosis FBA inhibitor project, biochemical, fluorescence, IC50. shares compounds with FBA Mtb inh. GDH-TPI coupled enzyme assay, artifact counterscreen. IC50, µM. hit rate 79% among 170; call rule not given here
An asterisk follows results filed as active; nt = no result given; + = active, no number. Rule as the data show it, unless noted: active = inhibition above about 27%; inactive = the rest.

SMILES	FBA Mtb inh	Mtb UGM inh	Rv3671c inh	GDH-TPI counter-1	Mtb betalactam	Mtb FBA confirm	GDH-TPI counter-2	others
Cc1cc(C)c2sc(C)[n+](CCCS(=O)(=O)[O-])c2c1	6	-7	2	0	2	nt	nt
Cc1cc(C)nc(S/C=C/C(=O)c2ccc(F)cc2)n1	nt	0	-3	nt	78	nt	nt
O=C(O)c1cccc(Nc2nc(-c3cc4ccccc4oc3=O)cs2)c1	28*	1	nt	20	3	84*	72*
Cc1nc(N2CCOCC2)c(C#N)c2c1COC(C)(C)C2	51*	-2	-6	-5	0	8	-5
Cc1ccc(C2NC(=O)c3ccccc3N2)c(C)c1 (stereo not given)	62*	nt	nt	6	nt	80*	61*
CCOc1cc(S(=O)(=O)NCc2ccccc2)c(OCC)cc1-n1cnnn1	49*	-3	5	-7	-5	132*	111*
Cc1ccc(S(=O)(=O)Nc2ccccc2C(=O)Nc2ccc(S(=O)(=O)Nc3nccc(C)n3)cc2)cc1	66*	0	-6	9	0	35*	20*
CCOC(=O)C1=C(COC(=O)/C=C/c2cccc(OC)c2OC)NC(=O)NC1C (stereo not given)	5	-1	1	0	8	nt	nt
Nc1c(C(=O)Nc2nccs2)sc2nc(-c3cccs3)cc(C(F)(F)F)c12	42*	1	-9	10	-5	39*	28*
CC1CCCC(C)N1CC(O)COCc1ccccc1F (stereo not given)	1	1	-4	2	1	nt	nt
O=C(N/N=C/c1ccncc1)c1cccs1	-2	-2	6	5	8	nt	nt
CCOC(=O)C1=C(C)NC(C)=C(C(=O)OC)C1c1cccc(Cl)c1Cl (stereo not given)	41*	0	2	9	3	11	3	GDH-TPI dose=>10
Cc1ccc(C(C(=O)NC2CCCCC2)N(CC2CCCO2)C(=O)CCCC(=O)Nc2ccccn2)cc1 (stereo not given)	3	-3	-5	0	-2	nt	nt
N#Cc1c(-c2cccs2)cc(-c2cccnc2)nc1N	88*	1	-12	9	-4	102*	81*
Cn1cc(C(=O)N2CCC3(CC2)OCCO3)c2c3ccccc3n(C)c2c1=O	40*	-4	-1	16	3	79*	59*
CN(C)c1ccc(NC(=O)CN2CCc3ccccc3C2)cc1	4	0	-3	1	-9	nt	nt
CCN(CC)c1c([N+](=O)[O-])c(=O)n(CC)c2ccccc12	3	0	-4	8	0	nt	nt
CCN(CCCNC(=O)CNC(=O)c1nn(-c2ccc(OC)c(OC)c2)c(=O)c2ccccc12)c1ccccc1	27*	2	3	3	-4	189*	156*
O=C(COc1ccc2c3c(c(=O)oc2c1)CCC3)NC(Cc1ccc(Cl)cc1)C(=O)O (stereo not given)	21	2	-5	12	-4	nt	nt
O=C(O)CCN1C(=O)c2ccc(NC(=O)C(c3ccccc3)c3ccccc3)cc2C1=O	36*	-1	8	10	-3	-4	-6
Cc1cc(C)nc(NS(=O)(=O)c2ccc(Br)cc2)n1	-10	-2	2	-4	4	nt	nt
O=c1oc2c3c4c(cc2s1)CCCN4CCC3	-1	0	-11	10	0	nt	nt
CC(=O)N1CC2(NC(=O)c3ccccc3N2)c2ccccc21 (stereo not given)	80*	0	1	4	1	+	188*
O=C(Nc1cccc(-c2cn3ccccc3n2)c1)c1ccccc1	3	-1	-4	4	53	nt	nt
CCOC(=O)C1CCCN(C(=O)c2cc(-c3ccccc3)nc3ccccc23)C1 (stereo not given)	1	-1	7	2	-3	nt	nt
Cc1ccc(-c2cc(C(=O)NCc3ccccn3)c3ccccc3n2)cc1	28*	3	-13	20	-4	123*	116*
